From PubChem BioAssay AID743314 (Broad Institute, 2014)
Potency and affinity values are given separately. Results filed as inconclusive are left out. Calls of active or inactive are those of the source.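 How the source made its calls: active means fitted half-maximal concentration no higher than twice the top tested dose, in every repeat run; inconclusive means repeat runs disagree, poor fit, or flat partial inhibition; inactive means the rest.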

Molecular target: Endoplasmic reticulum aminopeptidase 1 (Homo sapiens) (UniProt Q9NZ08)
Assay: inhibition of human ERAP1 enzyme activity – biochemical, cherry-pick, set 2, plate reader, dose response (AID 743314)
Conditions: Recombinant ERAP1, Leu-AMC fluorescence, 60 min; series mostly up to 11 µM

Endoplasmic reticulum aminopeptidase 1 (Homo sapiens), sequence (Q9NZ08 whole entry, looked up): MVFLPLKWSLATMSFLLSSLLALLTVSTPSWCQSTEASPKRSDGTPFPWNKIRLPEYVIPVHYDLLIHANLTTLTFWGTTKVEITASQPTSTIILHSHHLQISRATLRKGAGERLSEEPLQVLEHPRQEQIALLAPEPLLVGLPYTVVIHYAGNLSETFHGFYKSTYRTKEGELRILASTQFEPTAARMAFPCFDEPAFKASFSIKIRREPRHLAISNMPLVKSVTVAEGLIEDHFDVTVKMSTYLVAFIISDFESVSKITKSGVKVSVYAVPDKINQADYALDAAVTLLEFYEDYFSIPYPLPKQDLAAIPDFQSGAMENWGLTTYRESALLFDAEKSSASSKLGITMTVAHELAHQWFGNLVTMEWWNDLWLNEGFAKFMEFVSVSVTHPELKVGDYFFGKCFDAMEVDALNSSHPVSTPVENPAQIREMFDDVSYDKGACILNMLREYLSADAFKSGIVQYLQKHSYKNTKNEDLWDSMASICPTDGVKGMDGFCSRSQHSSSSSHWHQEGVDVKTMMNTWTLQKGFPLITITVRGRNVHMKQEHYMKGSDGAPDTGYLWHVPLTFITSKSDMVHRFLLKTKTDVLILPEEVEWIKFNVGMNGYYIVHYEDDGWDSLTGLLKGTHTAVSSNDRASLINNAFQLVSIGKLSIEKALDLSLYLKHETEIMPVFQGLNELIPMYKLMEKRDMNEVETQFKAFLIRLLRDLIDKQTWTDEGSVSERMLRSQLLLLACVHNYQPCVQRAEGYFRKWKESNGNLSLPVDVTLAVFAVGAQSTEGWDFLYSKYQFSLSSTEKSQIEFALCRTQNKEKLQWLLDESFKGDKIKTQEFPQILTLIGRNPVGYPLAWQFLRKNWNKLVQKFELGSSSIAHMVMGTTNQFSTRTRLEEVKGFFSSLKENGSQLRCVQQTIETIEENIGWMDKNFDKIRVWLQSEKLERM

outcome, inactive:
Cc1ccc(S(=O)(=O)N2CCN(C(=O)COC(=O)c3ccc(Cl)c(S(N)(=O)=O)c3)CC2)c(C)c1
CCc1cc(=O)oc2c(CNCc3ccccc3F)c(O)c(Cl)cc12
C[C@H](CO)N1C[C@H](C)[C@@H](CN(C)C(=O)Nc2ccccc2)Oc2ccc(NC(=O)Nc3cccc4ccccc34)cc2C1=O
COc1ccc(CN(C)C[C@H]2OCCCC[C@H](C)Oc3ccc(NS(=O)(=O)c4cccs4)cc3C(=O)N([C@H](C)CO)C[C@H]2C)cc1
Cc1ccc(S(=O)(=O)Nc2ccc3c(c2)CC(=O)N([C@H](C)CO)C[C@H](C)[C@H](CN(C)Cc2ccccc2)O3)cc1
COc1ccc(CN(C)C[C@@H]2Oc3ccc(NS(=O)(=O)c4ccc(C)cc4)cc3C(=O)N([C@@H](C)CO)C[C@@H]2C)cc1
COc1ccc2c3c([nH]c2c1)[C@@H](CO)N(Cc1cc(F)ccc1F)CC31CN(C(=O)CN(C)C)C1
Cc1noc(C)c1S(=O)(=O)Nc1ccc2c(c1)C(=O)N([C@H](C)CO)C[C@@H](C)[C@@H](CN(C)CC1CCCCC1)OCCCC[C@@H](C)O2
COc1ccc(CN(C)C[C@H]2OCCCC[C@@H](C)Oc3ccc(NS(=O)(=O)c4cccs4)cc3C(=O)N([C@H](C)CO)C[C@@H]2C)cc1
C[C@@H]1CN([C@@H](C)CO)C(=O)c2cc(-c3ccc(F)cc3)cnc2O[C@@H]1CN(C)CC1CCCCC1
Cc1ccc(SC(C)C(=O)NCc2ccncc2)cc1 (centres undefined)
Cc1noc(C)c1NC(=O)N(C)C[C@H]1Oc2c(NC(=O)Nc3ccc(F)cc3)cccc2C(=O)N([C@H](C)CO)C[C@@H]1C
CC(=O)N(C)C[C@H]1Oc2cc(C#CC(C)C)ccc2S(=O)(=O)N([C@@H](C)CO)C[C@H]1C
CCOc1ccccc1-n1nnnc1SCC(=O)NC(=O)Cc1ccccc1
Cn1c(CCC(=O)Nc2cc(S(C)(=O)=O)ccc2Cl)nc2cc(S(=O)(=O)N3CCOCC3)ccc21
C[C@@H]1CCCCO[C@H](CN(C)S(=O)(=O)c2ccccc2)[C@H](C)CN([C@H](C)CO)C(=O)c2cc(NS(=O)(=O)c3ccc(Cl)cc3)ccc2O1
Cc1noc(C)c1NC(=O)N(C)C[C@@H]1Oc2c(NC(=O)Nc3ccc(F)cc3)cccc2C(=O)N([C@H](C)CO)C[C@H]1C
O=C(CSc1n[nH]c(-c2cccs2)n1)NC1CCS(=O)(=O)C1 (centres undefined)
C[C@@H]1CN([C@H](C)CO)C(=O)c2cccc(NC(=O)Nc3ccccc3)c2O[C@@H]1CN(C)Cc1ccc(C(=O)O)cc1
O=C(CN1CCN(S(=O)(=O)N2CCOCC2)CC1)Nc1ccc(Cl)c(Cl)c1
C[C@H]1CN([C@@H](C)CO)C(=O)CCCn2cc(nn2)CO[C@@H]1CN(C)Cc1ccccc1
O=C(c1ccccc1)N1CC(=O)N2[C@H](CO)[C@@H](c3ccc(-c4ccccc4)cc3)[C@H]2C1
C[C@@H]1CN([C@H](C)CO)C(=O)c2cc(NC(=O)CCN3CCOCC3)ccc2O[C@@H]1CN(C)S(=O)(=O)c1ccccc1
O=C(CSc1nc2ccccc2c(=O)n1-c1ccccc1)NCC1CCCO1 (centres undefined)
CN1CCN(S(=O)(=O)c2cccc(C(=O)Nc3cc(Cl)ccc3N3CCOCC3)c2)CC1
COc1ccc(-c2c(C)c3ccc(O)cc3oc2=O)cc1OC
O=C(O)c1ccccc1NS(=O)(=O)c1cccc(NS(=O)(=O)c2cc(Br)ccc2Br)c1
C[C@@H]1CN([C@H](C)CO)C(=O)c2cccc(NC(=O)Nc3ccc(C(F)(F)F)cc3)c2O[C@@H]1CN(C)C
COc1ccc(S(=O)(=O)N(C)C[C@H]2Oc3ccc(N(C)C)cc3CC(=O)N([C@H](C)CO)C[C@H]2C)cc1
COc1ccc(C(=O)NCc2nnc(SCCOc3ccccc3)n2C)cc1
Cc1[nH]c2ccccc2c1C(=O)CN1C(=O)C(=O)N(Cc2ccco2)C1=O
C[C@H](CO)N1C[C@H](C)[C@@H](CN(C)C(=O)Nc2ccccc2)Oc2ccc(NC(=O)c3ccncc3)cc2C1=O
Cc1cc(C)cc(N2CC(c3nc4ccccc4n3C)CC2=O)c1 (centres undefined)
CS(=O)(=O)N(CC(=O)N1CCOCC1)c1cccc(Cl)c1
